Experimental data reported in the supplement of paper PMC10849652.
The full data set covers some 8,800 targets. This sample favours those with a hit. About 0.5% of all pairs of compound and target were hits.

Key:
Experiment in all cases: log2 fold change, soluble protein after heating vs DMSO (PISA); higher = thermal stabilisation; K562 lysate, 10 uM; active = over 0.2 and 3.5 SD of the protein, either way, in both replicates (recomputed)
[1] = compound: C#Cc1cccc(Nc2ncnc3cc(OCCOC)c(OCCOC)cc23)c1 [erlotinib]
Procedure, shortened: (§1)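 Soluble protein was defined as the supernatant remaining after 21,000xg for 90 min, following pooling of heated aliquots and adjustment to 0.5% NP-40 at 4°C. Before that, crude K562 extract at 1 mg/mL protein in PBS pH 7.4 with 1 mM MgCl2 was treated with 10 μM compound for 30 min and heated for 3 min across 48°C-58°C. Quantification used TMTpro 16plex LC-MS/MS with channel sums equalised, and values are log-two fold changes in thermal stability relative to solvent controls from duplicates.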

[2] = compound: C/C(=N\NC(=O)C1=CC(=CC=C1)S(=O)(=O)N2CCOCC2)/C3=C(C=CC(=C3)Cl)O
Procedure, shortened: as §1

[3] = compound: C1=CC(=CC=C1C2=NC3=C(N2)C=C(C=C3)C(=O)N)OC4=CC=C(C=C4)Cl
Procedure, shortened: as §1

[4] = compound: C1=CC2=C(C=CC(=C2)/C=C\3/C(=O)NC(=NCC4=CC=CS4)S3)N=C1
Procedure, shortened: as §1

[5] = compound: C1=CC2=NC=CN=C2C=C1/C=C/3\C(=O)NC(=O)S3
Procedure, shortened: as §1

[6] = compound: C1=CC=C(C=C1)C2=NC(=C(N2)C3=CC=NC=C3)C4=CC(=C(C=C4)Cl)O
Procedure, shortened: as §1

[7] = compound: C1=CC=C2C(=C1)C3=NNC4=CC=CC(=C43)C2=O
Procedure, shortened: as §1

[8] = compound: C1CCN(C1)C(=O)NC2=CC=CC(=C2)NC3=NC=C(C(=N3)NCCC4=CN=CN4)Br
Procedure, shortened: as §1

[9] = compound: C1CN(CCC1(CC2=CC=C(C=C2)Cl)N)C3=NC=NC4=C3C=CN4
Procedure, shortened: as §1

[10] = compound: C1COCCN1CCN2C3=CC=CC=C3N=C2NC(=O)C4=CC(=CC=C4)[N+](=O)[O-] [IRAK-1-4 Inhibitor I]
Procedure, shortened: as §1

[11] = compound: C=CC(=O)N1CCC[C@@H](n2nc(-c3ccc(Oc4ccccc4)cc3)c3c(N)ncnc32)C1 [ibrutinib]
Procedure, shortened: as §1

[12] = compound: CC(=O)c1cnc2ccc(-c3cc(Cl)c(O)c(Cl)c3)nc2c1N[C@H]1CC[C@H](CN(C)C)CC1
Procedure, shortened: as §1

[13] = compound: CC(C)(C)Cn1c(N)nc2ccc(-c3[nH]c(C(C)(C)C)nc3-c3ccc(F)cc3)nc21 [ralimetinib]
Procedure, shortened: as §1

[14] = compound: CC(C)(O)CC(=O)NCCn1ccc2ncnc(Nc3ccc(Oc4cccc(C(F)(F)F)c4)c(Cl)c3)c21
Procedure, shortened: as §1

[15] = compound: CC(C)C1=C2N=C(C=C(N2N=C1)NCC3=CC=CC=C3)NCCCCCCN
Procedure, shortened: as §1

[16] = compound: CC1=C(C(CC(=O)N1)C2=CC=C(C=C2)C(F)(F)F)C(=O)NC3=C(C=C4C(=C3)C=NN4)F
Procedure, shortened: as §1

[17] = compound: CC1=C(C2=C(C=C1)C(=O)C3=CC=CC=C3N2CCCN)C
Procedure, shortened: as §1

[18] = compound: CC1=C(C=C(C=C1)NC(=O)C2=CC(=CC=C2)C(C)(C)C#N)NC3=CC4=C(C=C3)N=CN(C4=O)C
Procedure, shortened: as §1

[19] = compound: CC1=C(C=C(C=C1)NC(=O)C2=CC(=CC=C2)N(C)C)NC(=O)C3=CC=C(C=C3)O
Procedure, shortened: as §1

[20] = compound: CC1=CC=C(C=C1)SC2=C3C=C(SC3=CN=C2)C(=O)N
Procedure, shortened: as §1

Measured: log2 fold change

TUBB1 (UniProt Q9H4B7)
Chain of UniProt Q9H4B7 (Q9H4B7 whole entry, looked up): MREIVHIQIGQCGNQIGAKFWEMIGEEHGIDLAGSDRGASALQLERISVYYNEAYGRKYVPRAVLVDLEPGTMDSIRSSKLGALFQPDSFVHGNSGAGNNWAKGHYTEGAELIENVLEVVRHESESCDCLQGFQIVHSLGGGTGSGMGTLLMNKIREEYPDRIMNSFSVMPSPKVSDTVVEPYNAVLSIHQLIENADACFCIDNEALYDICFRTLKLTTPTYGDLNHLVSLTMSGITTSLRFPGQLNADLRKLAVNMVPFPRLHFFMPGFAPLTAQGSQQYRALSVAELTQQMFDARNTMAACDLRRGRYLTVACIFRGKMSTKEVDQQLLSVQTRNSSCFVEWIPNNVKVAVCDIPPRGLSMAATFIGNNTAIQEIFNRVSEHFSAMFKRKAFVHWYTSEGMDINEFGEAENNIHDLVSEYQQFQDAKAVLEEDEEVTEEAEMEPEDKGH
inactive: [1] 0.011 | [2] 0.091 | [3] 0.005 | [4] 0.01 | [5] 0.022 | [6] -0.011 | [7] 0.014 | [8] 0.015 | [9] 0.027 | [10] 0.019 | [11] -0.005 | [12] -0.01 | [13] -0.003 | [14] -0.007 | [15] 0 | [16] 0.049 | [17] 0.028 | [18] -0.036 | [19] 0.002 | [20] 0.012

TRADD (UniProt Q15628)
Chain of UniProt Q15628 (Q15628 whole entry, looked up): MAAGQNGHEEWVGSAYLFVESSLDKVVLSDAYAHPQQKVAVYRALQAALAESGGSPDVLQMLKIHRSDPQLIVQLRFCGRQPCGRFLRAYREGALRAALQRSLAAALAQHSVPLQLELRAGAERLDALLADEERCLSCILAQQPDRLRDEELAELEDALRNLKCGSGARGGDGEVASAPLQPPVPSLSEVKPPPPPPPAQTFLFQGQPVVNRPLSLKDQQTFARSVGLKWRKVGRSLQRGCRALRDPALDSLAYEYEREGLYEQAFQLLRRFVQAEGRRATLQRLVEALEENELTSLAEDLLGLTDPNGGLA
active: [2] 0.258
inactive: [1] 0.053 | [3] 0.03 | [4] -0.224 | [5] 0.009 | [6] -0.013 | [7] 0.251 | [8] 0.029 | [9] 0.076 | [10] 0.033 | [11] 0.013 | [12] 0.017 | [13] -0.005 | [14] -0.012 | [15] -0.018 | [16] -0.015 | [17] -0.001 | [18] 0.017 | [19] 0.021 | [20] 0.019

TBCE (UniProt Q15813)
Chain of UniProt Q15813 (Q15813 whole entry, looked up): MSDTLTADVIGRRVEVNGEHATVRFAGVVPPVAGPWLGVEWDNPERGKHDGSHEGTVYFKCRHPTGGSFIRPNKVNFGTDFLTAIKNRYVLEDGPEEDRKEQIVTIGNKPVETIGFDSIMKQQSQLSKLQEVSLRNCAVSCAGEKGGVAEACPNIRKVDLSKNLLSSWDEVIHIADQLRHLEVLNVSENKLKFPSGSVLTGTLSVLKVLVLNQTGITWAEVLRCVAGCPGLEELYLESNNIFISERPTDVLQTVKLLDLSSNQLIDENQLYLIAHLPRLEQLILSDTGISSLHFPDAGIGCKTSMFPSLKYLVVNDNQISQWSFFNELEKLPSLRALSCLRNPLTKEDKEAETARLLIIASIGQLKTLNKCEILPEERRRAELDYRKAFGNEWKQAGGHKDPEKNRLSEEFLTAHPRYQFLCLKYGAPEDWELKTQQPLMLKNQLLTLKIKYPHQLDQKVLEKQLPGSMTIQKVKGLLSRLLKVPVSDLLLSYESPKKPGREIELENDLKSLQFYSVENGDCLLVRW
inactive: [1] 0.02 | [2] 0.049 | [3] -0.016 | [4] 0.004 | [5] 0.014 | [6] 0.001 | [7] -0.07 | [8] -0.027 | [9] 0.038 | [10] -0.002 | [11] -0.027 | [12] 0.004 | [13] 0.037 | [14] 0.01 | [15] -0.004 | [16] 0.003 | [17] 0.004 | [18] -0.007 | [19] 0.025 | [20] -0.016

THADA (UniProt Q6YHU6)
Chain of UniProt Q6YHU6 (Q6YHU6 whole entry, looked up): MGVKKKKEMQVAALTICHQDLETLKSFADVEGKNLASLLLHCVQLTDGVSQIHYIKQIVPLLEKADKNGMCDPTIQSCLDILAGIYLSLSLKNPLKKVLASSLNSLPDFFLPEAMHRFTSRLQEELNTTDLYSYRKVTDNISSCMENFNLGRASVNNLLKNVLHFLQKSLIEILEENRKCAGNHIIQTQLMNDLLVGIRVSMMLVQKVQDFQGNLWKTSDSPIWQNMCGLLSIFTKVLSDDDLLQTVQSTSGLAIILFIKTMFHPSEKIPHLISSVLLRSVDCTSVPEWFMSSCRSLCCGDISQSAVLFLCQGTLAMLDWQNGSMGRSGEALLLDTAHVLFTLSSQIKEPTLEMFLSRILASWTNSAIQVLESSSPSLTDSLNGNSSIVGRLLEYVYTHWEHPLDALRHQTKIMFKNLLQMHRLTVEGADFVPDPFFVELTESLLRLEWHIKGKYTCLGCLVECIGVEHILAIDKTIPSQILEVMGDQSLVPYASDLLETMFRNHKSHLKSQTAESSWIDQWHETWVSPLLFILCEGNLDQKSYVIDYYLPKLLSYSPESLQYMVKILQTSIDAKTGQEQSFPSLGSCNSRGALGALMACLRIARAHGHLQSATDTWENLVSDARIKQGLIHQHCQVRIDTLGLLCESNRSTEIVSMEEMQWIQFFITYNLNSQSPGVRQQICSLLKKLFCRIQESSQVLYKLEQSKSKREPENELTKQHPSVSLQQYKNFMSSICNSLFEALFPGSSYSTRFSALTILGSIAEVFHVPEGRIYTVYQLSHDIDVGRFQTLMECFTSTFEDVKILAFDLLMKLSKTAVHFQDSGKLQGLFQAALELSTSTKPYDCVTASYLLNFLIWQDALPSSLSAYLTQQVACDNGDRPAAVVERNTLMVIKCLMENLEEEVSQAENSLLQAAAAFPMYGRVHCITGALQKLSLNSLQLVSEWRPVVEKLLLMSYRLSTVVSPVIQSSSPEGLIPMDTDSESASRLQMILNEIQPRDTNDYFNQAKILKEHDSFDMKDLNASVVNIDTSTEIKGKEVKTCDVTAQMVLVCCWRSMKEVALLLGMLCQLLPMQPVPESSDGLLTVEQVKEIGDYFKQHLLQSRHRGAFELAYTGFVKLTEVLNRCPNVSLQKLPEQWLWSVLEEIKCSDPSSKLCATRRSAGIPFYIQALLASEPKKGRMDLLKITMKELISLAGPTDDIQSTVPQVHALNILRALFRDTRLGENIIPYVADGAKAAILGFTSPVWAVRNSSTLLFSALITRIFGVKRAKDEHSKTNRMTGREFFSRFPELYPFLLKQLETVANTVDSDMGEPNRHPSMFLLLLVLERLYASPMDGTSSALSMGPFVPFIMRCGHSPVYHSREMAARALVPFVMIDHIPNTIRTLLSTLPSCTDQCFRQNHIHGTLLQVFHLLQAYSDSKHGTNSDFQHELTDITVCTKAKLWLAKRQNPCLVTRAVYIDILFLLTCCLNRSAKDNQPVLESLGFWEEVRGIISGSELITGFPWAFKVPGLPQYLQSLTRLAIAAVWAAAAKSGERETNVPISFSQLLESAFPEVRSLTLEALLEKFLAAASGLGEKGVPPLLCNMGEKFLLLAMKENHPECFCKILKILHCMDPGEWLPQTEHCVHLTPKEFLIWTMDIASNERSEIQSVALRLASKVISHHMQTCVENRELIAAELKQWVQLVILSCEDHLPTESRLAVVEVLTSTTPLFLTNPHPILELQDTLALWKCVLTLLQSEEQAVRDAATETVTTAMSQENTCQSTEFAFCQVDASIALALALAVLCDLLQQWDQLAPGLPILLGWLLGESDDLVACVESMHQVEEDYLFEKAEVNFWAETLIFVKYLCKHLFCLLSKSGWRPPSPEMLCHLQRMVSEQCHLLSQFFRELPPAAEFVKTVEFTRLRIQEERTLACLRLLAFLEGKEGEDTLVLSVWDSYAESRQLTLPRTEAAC
inactive: [1] 0.059 | [2] -0.003 | [3] 0 | [4] 0.004 | [5] -0.011 | [6] -0.004 | [7] -0.017 | [8] -0.024 | [9] 0.017 | [10] -0.017 | [11] 0.011 | [12] 0.006 | [13] -0.009 | [14] -0.029 | [15] -0.016 | [16] -0.01 | [17] 0.012 | [18] 0.028 | [19] 0.03 | [20] 0.013

TECR (UniProt Q9NZ01)
Chain of UniProt Q9NZ01 (Q9NZ01 whole entry, looked up): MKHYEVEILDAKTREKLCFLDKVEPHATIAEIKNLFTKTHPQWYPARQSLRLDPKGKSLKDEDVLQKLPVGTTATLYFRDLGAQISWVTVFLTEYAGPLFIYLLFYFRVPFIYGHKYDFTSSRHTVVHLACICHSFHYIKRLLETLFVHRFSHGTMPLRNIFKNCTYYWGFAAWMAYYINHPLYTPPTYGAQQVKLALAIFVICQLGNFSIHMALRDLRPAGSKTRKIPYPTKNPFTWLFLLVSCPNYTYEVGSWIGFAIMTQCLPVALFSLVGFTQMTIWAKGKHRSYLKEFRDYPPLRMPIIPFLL
inactive: [1] 0.024 | [2] -0.029 | [3] -0.113 | [4] 0.019 | [5] 0.083 | [6] -0.013 | [7] -0.066 | [8] -0.008 | [9] 0.028 | [10] 0.038 | [11] -0.003 | [12] 0.037 | [13] 0 | [14] -0.046 | [15] -0.003 | [16] 0.044 | [17] 0.041 | [18] -0.031 | [19] 0.06 | [20] 0.025

TMEM14C (UniProt Q9P0S9)
Chain of UniProt Q9P0S9 (Q9P0S9 whole entry, looked up): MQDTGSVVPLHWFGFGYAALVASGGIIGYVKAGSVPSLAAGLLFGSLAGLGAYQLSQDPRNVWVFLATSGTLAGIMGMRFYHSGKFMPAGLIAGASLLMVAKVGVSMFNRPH
inactive: [1] 0.027 | [2] -0.201 | [3] 0.046 | [4] -0.011 | [5] -0.039 | [6] 0.022 | [7] 0.063 | [8] -0.177 | [9] -0.042 | [10] 0.064 | [11] 0.04 | [12] 0.085 | [13] 0.129 | [14] -0.077 | [15] -0.135 | [16] -0.047 | [17] -0.146 | [18] 0.048 | [19] 0.007 | [20] 0.152

TRIM33 isoform 2 (UniProt Q9UPN9)
Chain of UniProt Q9UPN9 (Q9UPN9 whole entry, looked up): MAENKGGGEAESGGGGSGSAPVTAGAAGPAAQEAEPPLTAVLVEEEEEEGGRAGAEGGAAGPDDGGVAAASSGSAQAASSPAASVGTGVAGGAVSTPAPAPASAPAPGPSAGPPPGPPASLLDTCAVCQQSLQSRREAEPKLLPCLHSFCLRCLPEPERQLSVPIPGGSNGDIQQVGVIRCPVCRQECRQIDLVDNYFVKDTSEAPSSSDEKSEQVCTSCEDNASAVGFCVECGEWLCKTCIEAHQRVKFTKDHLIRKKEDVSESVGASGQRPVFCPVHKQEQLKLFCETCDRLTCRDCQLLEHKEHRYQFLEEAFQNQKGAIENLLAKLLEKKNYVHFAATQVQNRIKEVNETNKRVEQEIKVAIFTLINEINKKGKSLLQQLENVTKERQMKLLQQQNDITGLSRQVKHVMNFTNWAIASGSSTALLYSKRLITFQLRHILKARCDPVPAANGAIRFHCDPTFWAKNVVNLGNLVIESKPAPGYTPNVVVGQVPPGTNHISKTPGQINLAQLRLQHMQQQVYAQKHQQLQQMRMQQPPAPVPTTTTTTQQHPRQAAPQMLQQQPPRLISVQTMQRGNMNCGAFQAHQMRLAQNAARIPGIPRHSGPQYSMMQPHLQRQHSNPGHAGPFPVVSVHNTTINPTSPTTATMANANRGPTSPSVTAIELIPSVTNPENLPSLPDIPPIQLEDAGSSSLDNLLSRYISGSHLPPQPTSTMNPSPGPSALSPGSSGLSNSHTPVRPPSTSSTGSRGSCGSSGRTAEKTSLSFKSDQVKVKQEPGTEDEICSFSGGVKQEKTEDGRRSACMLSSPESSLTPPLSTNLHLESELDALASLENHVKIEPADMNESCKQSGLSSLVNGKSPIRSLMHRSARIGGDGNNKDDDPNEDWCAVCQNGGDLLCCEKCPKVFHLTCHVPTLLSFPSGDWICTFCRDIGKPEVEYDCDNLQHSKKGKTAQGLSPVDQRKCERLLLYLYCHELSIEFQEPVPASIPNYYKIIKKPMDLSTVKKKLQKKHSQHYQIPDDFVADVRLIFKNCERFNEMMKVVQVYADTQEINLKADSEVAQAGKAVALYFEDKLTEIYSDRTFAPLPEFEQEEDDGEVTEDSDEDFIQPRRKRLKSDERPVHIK
inactive: [1] 0.004 | [2] -0.016 | [3] 0.014 | [4] 0.004 | [5] -0.002 | [6] 0.003 | [7] 0.008 | [8] -0.03 | [9] 0.006 | [10] -0.02 | [11] 0.04 | [12] 0.006 | [13] 0.024 | [14] 0.022 | [15] -0.026 | [16] 0.01 | [17] 0 | [18] -0.014 | [19] 0.019 | [20] 0.005

TCF12 isoform 3 (UniProt Q99081)
inactive: [1] -0.001 | [2] -0.025 | [3] 0.081 | [4] 0.006 | [5] -0.004 | [6] -0.017 | [7] 0.003 | [8] -0.063 | [9] 0.006 | [10] 0.051 | [11] 0.059 | [12] -0.029 | [13] -0.022 | [14] -0.054 | [15] 0.002 | [16] -0.008 | [17] 0.064 | [18] -0.008 | [19] 0.011 | [20] 0.109
